Experimental findings from PubChem BioAssay (EPA / NIEHS) are described below.

Each structure is given as a SMILES string. Where “and” joins values, the source holds several entries; their conditions need not be identical. Equal entries are not always repeated. Inconclusive results are not listed. More than one record can exist for a structure, and the calls need not agree. Calls of active or inactive are those of the source. The calls were made as follows: active = hit-call score of the fitted dose curve at least 0.9, where 1 is the maximum; inconclusive = response in the unintended direction; inactive = score below 0.9.

Read-out in the test: Cytochrome P450 2B6 (Homo sapiens) (UniProt P20813)
Nature of the test: CLD_CYP2B6_24hr: CellzDirect (CLD) Gene Expression Assay for xenobiotic metabolism (CYP2B6) at 24 hours (AID 2283686). How it is done:
CLD_24hr is a cell-based, multiplexed-readout assay that uses hepatocyte, a human liver primary cell, with measurements taken at 24 hours after chemical dosing in a 96-well plate.CLD_CYP2B6_24hr is one of 16 assay component(s) measured or calculated from the CLD_24hr assay. It is designed to make measurements of mRNA induction, a form of inducible reporter, as detected with chemiluminescence signals by Quantitative Nuclease Protection Assay (qNPA) technology.Data from the assay component CLD_CYP2B6_24hr was analyzed at the endpoint, CLD_CYP2B6_24hr, in the positive analysis fitting direction relative to DMSO as the negative control and baseline of activity. Using a type of inducible reporter, gain-of-signal activity can be used to understand changes in the reporter gene as they relate to the gene CYP2B6. Furthermore, this assay endpoint can be referred to as a primary readout. To generalize the intended target to other relatable targets, this assay endpoint is annotated to the cyp intended target family, where subfamily is xenobiotic metabolism.
Human hepatocyte cultures were treated daily for two consecutive days with fresh dosing solutions containing appropriate concentrations of the 320 ToxCast chemicals (chemical identities were blinded to CellzDirect and other ToxCast collaborators), vehicle control (0.2% DMSO), and positive control inducers as summarized in Table 1. Due to the large number of treatment groups and chemicals examined, the ToxCast chemicals were divided into two groups (spanning two independent cultures of hepatocytes from separate donor preparations (Hu778: ToxCast plates 1 and 2; Hu776: ToxCast plates 3 and 4). Each preparation of human hepatocyte cultures was treated with respective vehicle control, medium only control, set of six positive controls/reference chemicals for the five hepatic receptor pathways, and a subset of eight of the ToxCast chemicals (indoxacarb, pyrithiobac-sodium, norflurazon, cyhalofop-butyl, methomyl, thiram, acetochlor, and propiconazole). These replicate data, coupled with internal replicates designed within the blinded ToxCast chemical library, provided additional data to evaluate interindividual differences between hepatocyte preparations and their potential impact on chemical profiles.Cell morphology and integrity were evaluated using phase-contrast microscopy as an indicator of hepatocyte cell health (Tyson & Green, 1987). Cultures for each treatment group (i.e., media, vehicle [0.2% DMSO], positive control inducers [multiple concentrations], and the ToxCast chemicals [multiple concentrations]) were observed and cell morphology was assessed relative to vehicle control cultures at each harvest time point (0, 6, 24, or 48 h). […] Images were evaluated at the conclusion of the study to assess changes in cell integrity and account for the effects of chemical exposure on uncharacteristic changes in concentration-dependent gene expression profiles. The results from these determinations of apparent cytotoxicity were annotated (yes/no) alongside the corresponding qNPA data for reference.At the conclusion of each treatment period, hepatocyte cultures (96-well) were washed with 1 volume of HBSS, lysed by addition of 25 ul ArrayPlate lysis buffer (HTG, Tucson, AZ), and 70 ul/well of Denaturation Oil, denatured by incubation at 95C for 10 min, and frozen at approximately -70C until analysis by nuclease protection assay (qNPA) (Roberts et al., 2007). For qNPA analysis, cell lysates were thawed at 50C for approximately 30 min, qNPA probes were added, and samples were incubated at 95C for 10 min to begin the detection process by denaturing the target RNA, dissociating the duplexes and secondary structure hybridization. At the conclusion of the hybridization period, S1 nuclease reagent was added to each sample to digest all nonprotected nucleotides at 50C for 60-90 min. […]
Broadly, the AC50 is the concentration at which the activity in the assay is half-maximal. Turning to `CC1COC(Cn2cncn2)(c2ccc(Oc3ccc(Cl)cc3)cc2Cl)O1` (stereo not given), the half-maximal activity concentration (AC50) is 0.000442 µM (active).
Turning to `CC(Oc1ccc(Cl)cc1Cl)C(=O)O` (stereo not given), the call was inactive.
With `CCNc1nc(Cl)nc(NCC)n1`, the AC50 is 9.74 µM (active).
Turning to `CC(C)C1(C)N=C(c2nc3ccccc3cc2C(=O)O)NC1=O` (stereo not given), the compound was called inactive.
As to `Fc1ccc(Oc2ccnc3cc(Cl)cc(Cl)c23)cc1`, the call was inactive.
For the compound `COc1ccc(C(c2ccc(OC)cc2)C(Cl)(Cl)Cl)cc1`, the AC50 is 7.11 µM (active).
As for `C=CC1(C)OC(=O)N(c2cc(Cl)cc(Cl)c2)C1=O` (stereo not given), the AC50 is 7.15 µM (active).
As for `CC1=C(C(=O)Nc2ccccc2)SCCO1`, the AC50 was 6 µM (active).
For `COC(=O)C(C)Oc1ccc(Oc2ccc(Cl)cc2Cl)cc1` (stereo not given), the call was inactive; the AC50 is 20 µM (active) and 34.6 µM (active).
As for `CCCCNC(=O)OCC#CI`, the compound was classed as inactive.
For the compound `Oc1ccccc1-c1ccccc1`, the AC50 was 6.24 µM (active).
As for `O=C(O)c1nc(Cl)ccc1Cl`, the compound was called inactive.
Same read-out and setting: the result for `COc1nc(NC(C)C)nc(NC(C)C)n1` reads “inactive”.
With `N#CC(CCc1ccc(Cl)cc1)(Cn1cncn1)c1ccccc1` (stereo not given), the AC50 was 0.389 µM (active).
Turning to `CCCCC(CC)COC(=O)c1ccccc1C(=O)OCC(CC)CCCC` (stereo not given), the result was inactive.
Take `C#CCOS(=O)OC1CCCCC1Oc1ccc(C(C)(C)C)cc1` (stereo not given): the AC50 was 3.2 µM (active).
Take `O=C(Nc1ccccc1)Nc1ccnc(Cl)c1`: the AC50 is 8.15 µM (active).
With `COC(=O)C=C(C)OP(=O)(OC)OC`, the outcome was inactive.
Regarding `CO/C=C(/C(=O)OC)c1ccccc1Oc1cc(Oc2ccccc2C#N)ncn1`, the AC50 was 7.02 µM (active).
Turning to `COC(=O)c1ccccc1C(=O)OC`, the result was inactive.
With `COC(=O)N(OC)c1ccccc1COc1ccn(-c2ccc(Cl)cc2)n1`, the call was inactive.
Take `CCOc1cc(Oc2ccc(C(F)(F)F)cc2Cl)ccc1[N+](=O)[O-]`: the outcome was inactive.
For `CC(C)Oc1cc(-n2nc(C(C)(C)C)oc2=O)c(Cl)cc1Cl`, the AC50 was 0.829 µM (active).
As for `CCCCOC(=O)c1ccccc1C(=O)OCCCC`, the AC50 is 5.33 µM (active) and the compound was called inactive.
With `COc1cnc(OC)n2nc(NS(=O)(=O)c3c(OCC(F)F)cccc3C(F)(F)F)nc12`, the compound was called inactive.
`CCOC(=O)CC(SP(=S)(OC)OC)C(=O)OCC` (stereo not given): the outcome was inactive.
Consider `CCOC(=O)C(Cl)Cc1cc(-n2nc(C)n(C(F)F)c2=O)c(F)cc1Cl` (stereo not given), for which the AC50 is 6.33 µM (active).
For the compound `N#Cc1nn(-c2c(Cl)cc(C(F)(F)F)cc2Cl)c(N)c1S(=O)C(F)(F)F` (stereo not given), the AC50 is 1.9 µM (active).
On to `Cc1cc(Cl)ccc1OCC(=O)O`, for which the compound was called inactive.
For `COc1nc(C)nc(NC(=O)NS(=O)(=O)c2ccccc2Cl)n1`, the outcome was inactive.
For `CCNc1nc(Cl)nc(NC(C)C)n1`, the AC50 was 3.92 µM (active).
Regarding `C=CCC1=C(C)[C@@H](OC(=O)[C@@H]2[C@@H](C=C(C)C)C2(C)C)CC1=O`, the AC50 is 20 µM (active).
Take `CCCCNC(=O)n1c(NC(=O)OC)nc2ccccc21`: the compound was called inactive.
With `Cc1c(F)c(F)c(COC(=O)C2C(/C=C(\Cl)C(F)(F)F)C2(C)C)c(F)c1F` (stereo not given), the AC50 was 20 µM (active).
Take `CON(C)C(=O)Nc1ccc(Cl)c(Cl)c1`: the AC50 was 0.735 µM (active).
As for `CCOP(=S)(OCC)SCn1c(=O)oc2cc(Cl)ccc21`, the AC50 was 3.97 µM (active).
Regarding `CCCC1COC(Cn2cncn2)(c2ccc(Cl)cc2Cl)O1` (stereo not given), the half-maximal activity concentration (AC50) was 0.668 µM (active).
As to `CCON=C(CC)C1=C(O)CC(c2c(C)cc(C)cc2C)CC1=O` (stereo not given), the result was inactive.
